Source: PubChem BioAssay (National Center for Advancing Translational Sciences (NCATS))
TDP1 cell noCPT = qHTS for Inhibitors of human tyrosyl-DNA phosphodiesterase 1 (TDP1): qHTS in cells in absence of CPT. DT40 Tdp1-/- hTDP1 cells, no CPT, ATP luminescence, 48 h. 420,000 tested, 15% active. Potency, µM (series often up to 46.2 µM), for inactives: at the highest dose activity change, negative = growth inhibition, usual class: inhibitors. AID 686978, 2013; note: potency is the fitted concentration of half-maximal effect; % is set by controls: 0 for no effect and ±100 for the full control effect; nearly all actives have a fitted effect of over 55% in size
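Readout: luminescence from CellTiter-Glo after 30 min in the dark at RT. Cells: DT40 Tdp1-/- with stable hTDP1, 400/well. Exposure: compounds alone, ≥48 hr, 37 °C.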
DRD3 agonist = D3 dopamine receptor (human) agonism. D3R DiscoveRx beta-arrestin cells, luminescence, 90 min. 410,000 tested, 0.58% active. max activation, %; in the data active = max activation above about 30%; note: 0% is about no effect
Target sequence (P35462 whole entry, looked up): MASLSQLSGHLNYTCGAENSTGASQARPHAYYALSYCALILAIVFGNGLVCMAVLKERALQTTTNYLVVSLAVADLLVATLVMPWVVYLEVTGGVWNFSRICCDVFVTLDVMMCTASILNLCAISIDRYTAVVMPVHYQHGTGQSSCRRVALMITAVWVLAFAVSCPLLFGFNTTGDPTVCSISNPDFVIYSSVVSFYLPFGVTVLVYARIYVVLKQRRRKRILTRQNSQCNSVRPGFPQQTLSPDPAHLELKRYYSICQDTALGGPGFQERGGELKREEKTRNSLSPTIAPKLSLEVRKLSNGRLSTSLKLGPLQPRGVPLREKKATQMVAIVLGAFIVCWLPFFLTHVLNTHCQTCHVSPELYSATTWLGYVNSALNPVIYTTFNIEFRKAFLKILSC
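Agonist mode: compounds and dopamine controls were applied to plated cells for 90 min at 37 degrees C after an overnight attachment at 1500 cells/well. Luminescent read-out followed 30 - 60 minutes at room temperature with DiscoveRx detection reagent.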
DT40 TDP1 CPT = DT40-hTDP1 cell growth loss with CPT. chicken DT40 Tdp1-/-;hTDP1 cells + 20 nM CPT, ATP luminescence, 48 h. Potency, µM (titrated, usually from 46.2 µM), for inactives: top-dose activity change, negative = growth inhibition, most hits filed as inhibitors. 420,000 tested, 12% active. AID 686979; note: potency is the fitted concentration of half-maximal effect; % is set by controls: 0 for no effect and ±100 for the full control effect; nearly all actives have a fitted effect of over 55% in size
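Chicken DT40 Tdp1-/- cells complemented with human TDP1, 400 cells/well, exposed to compounds plus 20 nM camptothecin for at least 48 h at 37 C; viability read as ATP content by CellTiter-Glo luminescence.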
DRD3 antagonist = blocks the human D3 dopamine receptor. P35462. D3R cells, DiscoveRx beta-arrestin luminescence, antagonist mode; hits give low values. max response, negative = inhibition, %. 360,000 tested, 2.5% active. AID 652054; in the data active = max response below about -50%; inconclusive = no clear call, values can overlap the other calls; note: % is set by controls: 0 for no effect and ±100 for the full control effect
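Cells expressing the human receptor were seeded at 1500 cells/well, incubated overnight at 37 degrees C in 5% CO2, then exposed to library compounds with dopamine controls for 90 minutes at 37 degrees C before luminescent detection.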
IL1B secr inh = blocks inflammasome-driven IL-1 beta release; activity change, % at 57.5 µM; 360,000 tested, 4.7% active; THP-1 LPS/ATP IL-1B secretion, AlphaLISA, 16 h; hits give low values; AID 743279; in the data active = activity change below about -50%; inconclusive = mostly about -30% to -49%; note: % is set by controls: 0 for no effect and ±100 for the full control effect
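THP-1 cells pretreated 1 hr with compounds (up to 57.5 uM final), then stimulated with LPS (250 ng/mL final) plus ATP (1.25 mM final); secreted IL-1B measured by AlphaLISA after 16 hr, decreased signal indicating inhibition.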
ClpP mod = qHTS Assay for Activators of ClpP. purified B. subtilis ClpP, FRET peptide cleavage, 20 min. Potency, µM (series often up to 57.5 µM), for the others: at the highest dose activity change, negative = active. 340,000 tested, 1.9% active; active = well fitted falling curve with a large enough effect; inconclusive = small, poorly fitted or top-dose-only effect; inactive = no such curve, though single readings can be large or run the other way; note: potency is the fitted concentration of half-maximal effect; the source files actives as falling curves though it sought activators and does not explain the sign; nearly all actives have a fitted effect of over 65% in size
Target sequence (P80244 whole entry, looked up): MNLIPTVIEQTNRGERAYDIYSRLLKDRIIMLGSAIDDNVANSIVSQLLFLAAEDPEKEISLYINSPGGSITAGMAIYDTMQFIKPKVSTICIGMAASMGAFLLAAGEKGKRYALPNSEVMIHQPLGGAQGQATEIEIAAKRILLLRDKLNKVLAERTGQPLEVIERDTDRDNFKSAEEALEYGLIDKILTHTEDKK
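ClpP 10 microg/mL final, pH 8 Tris/KCl buffer with BSA, glycerol, Tween-20; compound pinned in; FRET-FV substrate; RT 20 min; Ex320/Em430; ΔFRET vs ADEP 5.8 microM, DMSO, no enzyme.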
The depositor's hits bear a star; u = inconclusive; x = not tested or not shown; ! = not confirmed by another sample. A selection: hits, their analogues and other compounds. The true share with any hit is near 21%. Unless noted, calls come from the whole dose curve; as a rule, active = well fitted inhibition curve with a large enough effect; inconclusive = small, poorly fitted or top-dose-only effect; inactive = flat fitted curve, though single readings scatter.

SMILES	TDP1 cell noCPT	DRD3 agonist	DT40 TDP1 CPT	DRD3 antagonist	IL1B secr inh	ClpP mod
Cc1ccc2c(c1)C(=O)OC(C(=O)Nc1ncc(Cc3ccccc3Cl)s1)C2 (centres undefined)	x	-1	x	x	x	2%
Cc1cc(C)cc(NC(=O)CSc2nccn2-c2ccccc2)c1	23µM*	-3	u	x	x	0%
COc1cccc(CNC(=O)C2=C(C)C(=O)OC23CCCCCC3)c1	-27%	-8	-19%	x	x	1%
CN(CCCC(=O)O)c1ccc(N=Nc2ccc([N+](=O)[O-])cc2)cc1	u	-18	u	-87*	-12	-2%
COc1ccccc1C=NNC(=O)c1ccncc1	-14%	-5	-5%	4	16	x
O=C(COc1ccc(C(=S)N2CCCC2)cc1)Nc1ccccc1C(F)(F)F	-26%	1	u	-8	-15	-3%
Cc1nc2ccccc2n1C1CCN(CC(=O)Nc2ccccc2Br)CC1	13µM*	10	u	9	-51*	x
c1ccc(-c2nc(-c3nccc4ccccc34)oc2-c2ccccc2)cc1	u	2	-28%	11	-19	4%
OCC(O)C1OC(c2ccccc2)OC(CO)C1O (centres undefined)	10%	31*	1%	15	11	1%
COc1ccc(CNC(=O)C(=O)NCC2OCCN2S(=O)(=O)c2ccc(F)cc2)cc1 (centres undefined)	-24%	-8	-9%	-8	5	1%
CSc1cccc(NC(=S)N2CCC(c3ccccc3)C2)c1 (centres undefined)	16µM*	5	-17%	-5	u	x
Cc1ccccc1NC(=O)Cn1cc(S(=O)(=O)c2ccccc2)c(=O)c2ccccc21	-2%	2	8%	x	x	0%
Fc1ccc(CSc2ncnc3c2ncn3C2CCCCO2)cc1 (centres undefined)	u	1	u	7	-25	2%
C1CCCCCC2(CCCCC1)OCC(CN1CCOCC1)O2 (centres undefined)	23µM*	-8	u	28	7	1%
CCOc1ccc2oc(=O)cc(CN3CCN(c4ccc(Cl)cc4)CC3)c2c1	26µM*	5	23µM*	x	x	1%
CN(CC(=O)Nc1ccc(Cl)c(C(F)(F)F)c1)C(=O)c1cn2ccccc2n1	10µM*	1	13µM*	13	-8	-9%
O=C(Cn1c(=O)nc(-c2ccccc2F)c2cc(Cl)ccc21)Nc1ccccc1C(F)(F)F	u	2	-28%	x	x	1%
CCc1nc2cc(NC(=O)C3(C)CCCN(C(C)C)C3)ccc2o1 (centres undefined)	2%	-4	-12%	u	24	0%
Cc1ccc(CNC(=O)COC(=O)Cc2ccc(-c3ccccc3)cc2)cc1	u	5	u	2	13	3%
Cc1ccc(S(=O)(=O)N2CCOCC2)cc1NC(=O)COC(=O)c1ccc(Cl)nc1	-1%	-7	3%	12	10	x
Cc1cccc(C2N=C(N)Nc3nc4ccccc4n32)c1 (centres undefined)	-17%	8	1%	0	-13	25µM*!
O=C(NCC(c1cccs1)N1CCOCC1)c1cn(-c2ccccc2)nc1-c1ccccc1 (centres undefined)	18µM*	-7	u	1	0	-1%
O=C(CN1CCCc2ccccc21)N/N=C/c1ccc(F)cc1F	15µM*	-1	21µM*	0	-2	x
O=C(c1cc2cc(Cl)cc(Cl)c2oc1=O)N1CCOCC1	3%	4	-2%	-7	23	22µM*
Cc1ccccc1OCCSc1nc2ccc(NC(=O)c3cccc(F)c3)cc2s1	12µM*	-9	16µM*	x	x	22µM*
SMILES	TDP1 cell noCPT	DRD3 agonist	DT40 TDP1 CPT	DRD3 antagonist	IL1B secr inh	ClpP mod
CCN(CC)C(=S)SC1=CCS(=O)(=O)C1	-6%	7	24%	6	-3	x
CC(=O)NC(C)(c1ccccc1)c1nc(-c2ccc(F)c(Cl)c2)cs1 (centres undefined)	23µM*	0	15µM*	-1	-13	-1%
COc1cccc(N2CCN(C(=O)c3[nH]c(C)c(C(C)=O)c3C)CC2)c1	4.5µM*	1	5.6µM*	-20	32	-1%
CCc1ccc(CN(Cc2ccco2)c2cnc(S(C)(=O)=O)nc2C(=O)Nc2cccc(C)c2)cc1	21µM*	-8	13µM*	x	x	-10%
COc1ccc(NC(=O)COc2cc(C)cc(C)c2)cc1S(=O)(=O)N1CCCCC1	8.2µM*	-15	7.3µM*	-18	-8	x
C/C(=N\NC(=O)CCC(=O)NCc1ccccc1)c1ccco1	17%	1	-12%	9	3	1%
CCc1ccc2nc(NC(=O)C3CSC4(C)CCC(=O)N34)sc2c1 (centres undefined)	u	1	-28%	12	-55*	x
COc1ccc(CN2CCC(Oc3ccc(C(=O)N4CCCCC4)cc3)CC2)cc1C	u	-40	u	-22	-53*	-3%
CC(C)C[C@@H](CN1CCC[C@H]1CN1C(=O)C(=O)NC[C@@H]1Cc1ccccc1)N1C[C@H](Cc2ccccc2)N(CCc2ccccc2)C(=O)C1=O	u	3	23µM*	2	-77*	0%
Cc1c(NC(=O)CN2C(=O)NC(C)(c3ccc(Cl)cc3)C2=O)c(=O)n(-c2ccccc2)n1C (centres undefined)	-2%	2	5%	14	9	-17%
Cc1occc1-c1nnc(SCC(=O)Nc2ccccc2)n1C	-1%	-14	-11%	-12	-13	x
CCn1cc(C(=O)NCC(C)C)c(=O)c2cc(F)c(N3CCN(C(=O)c4ccco4)CC3)cc21	21µM*	4	u	28	1	x
C[C@@H](NC(=O)c1nc[nH]c1C(=O)NCc1ccc(CNC(=O)OC(C)(C)C)cc1)c1ccccc1	23µM*	7	u	31	-16	0%
CCCCCc1cc(=O)oc2c(C(CCN3CCN(c4ccccc4)CC3)c3ccc4c(c3)OCO4)c(OC)cc(OC)c12 (centres undefined)	16µM*	-41	26µM*	-69*	18	-23%
O=C(Cn1cnc2ccccc2c1=O)NC1CCS(=O)(=O)C1 (centres undefined)	4%	2	20%	6	4	-2%
O=C(c1ccc2c(c1)OCCO2)N1CCN(c2ncc(C(F)(F)F)cc2Cl)CC1	16µM*	1	u	16	5	1%
